Source: paper PMC7862700, “An all-to-all approach to the identification of sequence-specific readers for epigenetic DNA modifications on cytosine”

Tests used:
Assay in all cases: DAPPL (digital affinity profiling via proximity ligation, sequencing); 10 mM Tris-HCl pH 7.5, 50 mM NaCl, 1 mM DTT, 4% glycerol, room temperature, 30 min; GST-TFs on glutathione beads, 16-mer random dsDNA library, 0.1% formaldehyde crosslink after washing; high values mean tight binding
FEV = biological target: T1, FEV (Homo sapiens, UniProt Q99581 1-238); settings: protein: recombinant; tags: N-terminal GST; dsDNA, one strand shown
T1 sequence: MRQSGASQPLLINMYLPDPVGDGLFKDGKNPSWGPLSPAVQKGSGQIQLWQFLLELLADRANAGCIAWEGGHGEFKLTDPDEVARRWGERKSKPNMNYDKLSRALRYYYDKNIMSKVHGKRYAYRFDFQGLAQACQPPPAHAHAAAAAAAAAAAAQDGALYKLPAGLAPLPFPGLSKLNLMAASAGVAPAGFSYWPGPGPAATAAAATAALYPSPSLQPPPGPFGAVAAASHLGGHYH
Outline: (§1)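 In yeast, human transcription factors were expressed with a GST fusion, then pulled down on glutathione beads and given DNA barcodes. Pooled with a tag-only sample, they were exposed to 200 nmole of a 16-mer random double-stranded DNA library (Tris/NaCl/DTT/glycerol buffer, room temperature, 30 min), washed, crosslinked with 0.1% formaldehyde, proximity-ligated using BsaI/T4 ligase for 1 h at 37 °C, PCR-amplified and read on an Illumina NextSeq500. Each hexamer's frequency of reads for a factor, divided by the matching frequency for the tag-only sample, gives the binding signal.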

ETV5 = ETV5 (Homo sapiens, UniProt P41161 1-510); settings: protein: recombinant; tags: N-terminal GST; dsDNA, one strand shown
Sequence of ETV5 (P41161 whole entry): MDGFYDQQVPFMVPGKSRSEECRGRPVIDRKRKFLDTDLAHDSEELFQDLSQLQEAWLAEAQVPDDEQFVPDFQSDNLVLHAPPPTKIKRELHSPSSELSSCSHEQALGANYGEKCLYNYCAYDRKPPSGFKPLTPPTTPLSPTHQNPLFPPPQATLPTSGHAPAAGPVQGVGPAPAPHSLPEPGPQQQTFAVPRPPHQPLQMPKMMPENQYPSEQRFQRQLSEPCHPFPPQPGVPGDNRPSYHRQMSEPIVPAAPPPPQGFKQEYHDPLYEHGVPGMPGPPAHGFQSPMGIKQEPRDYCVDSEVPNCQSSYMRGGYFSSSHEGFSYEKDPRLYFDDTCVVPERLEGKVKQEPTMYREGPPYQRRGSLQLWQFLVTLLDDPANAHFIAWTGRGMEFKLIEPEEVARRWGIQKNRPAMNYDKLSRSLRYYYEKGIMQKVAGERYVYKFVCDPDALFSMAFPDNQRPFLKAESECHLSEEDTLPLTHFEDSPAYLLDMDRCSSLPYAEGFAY
Outline: as §1

HSF1 = HSF1 (Homo sapiens, UniProt Q00613 1-529); settings: protein: recombinant; tags: N-terminal GST; chain copies: 3; dsDNA, one strand shown
Sequence of HSF1 (Q00613 whole entry): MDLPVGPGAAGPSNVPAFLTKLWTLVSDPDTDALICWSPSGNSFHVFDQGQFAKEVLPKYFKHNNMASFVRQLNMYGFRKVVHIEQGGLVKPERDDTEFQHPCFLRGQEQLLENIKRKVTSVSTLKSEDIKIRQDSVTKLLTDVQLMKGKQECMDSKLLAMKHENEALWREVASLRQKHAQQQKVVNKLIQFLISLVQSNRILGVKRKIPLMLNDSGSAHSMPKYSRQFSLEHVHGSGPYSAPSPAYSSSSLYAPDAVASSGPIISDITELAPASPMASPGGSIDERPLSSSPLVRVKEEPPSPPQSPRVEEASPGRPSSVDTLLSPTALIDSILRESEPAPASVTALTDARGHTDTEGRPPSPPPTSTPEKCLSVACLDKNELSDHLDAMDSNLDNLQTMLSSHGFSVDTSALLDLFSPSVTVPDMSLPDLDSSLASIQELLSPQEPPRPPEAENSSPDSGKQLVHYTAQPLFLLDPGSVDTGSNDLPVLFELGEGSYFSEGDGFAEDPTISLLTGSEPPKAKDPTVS
Outline: as §1

SPIC = biological target: T2, SPIC (Homo sapiens, UniProt Q8N5J4 1-248); settings: protein: recombinant; tags: N-terminal GST; dsDNA, one strand shown
T2 sequence: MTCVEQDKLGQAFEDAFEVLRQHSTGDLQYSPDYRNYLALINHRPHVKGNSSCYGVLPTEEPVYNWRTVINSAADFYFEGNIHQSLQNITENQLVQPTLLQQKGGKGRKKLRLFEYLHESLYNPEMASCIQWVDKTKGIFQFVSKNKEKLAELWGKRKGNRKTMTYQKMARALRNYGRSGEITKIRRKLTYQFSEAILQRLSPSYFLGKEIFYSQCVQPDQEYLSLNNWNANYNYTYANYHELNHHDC
Outline: as §1

ELF4 = ELF4 (Homo sapiens, UniProt Q99607 1-663); settings: protein: recombinant; tags: N-terminal GST; dsDNA, one strand shown
Sequence of ELF4 (Q99607 whole entry): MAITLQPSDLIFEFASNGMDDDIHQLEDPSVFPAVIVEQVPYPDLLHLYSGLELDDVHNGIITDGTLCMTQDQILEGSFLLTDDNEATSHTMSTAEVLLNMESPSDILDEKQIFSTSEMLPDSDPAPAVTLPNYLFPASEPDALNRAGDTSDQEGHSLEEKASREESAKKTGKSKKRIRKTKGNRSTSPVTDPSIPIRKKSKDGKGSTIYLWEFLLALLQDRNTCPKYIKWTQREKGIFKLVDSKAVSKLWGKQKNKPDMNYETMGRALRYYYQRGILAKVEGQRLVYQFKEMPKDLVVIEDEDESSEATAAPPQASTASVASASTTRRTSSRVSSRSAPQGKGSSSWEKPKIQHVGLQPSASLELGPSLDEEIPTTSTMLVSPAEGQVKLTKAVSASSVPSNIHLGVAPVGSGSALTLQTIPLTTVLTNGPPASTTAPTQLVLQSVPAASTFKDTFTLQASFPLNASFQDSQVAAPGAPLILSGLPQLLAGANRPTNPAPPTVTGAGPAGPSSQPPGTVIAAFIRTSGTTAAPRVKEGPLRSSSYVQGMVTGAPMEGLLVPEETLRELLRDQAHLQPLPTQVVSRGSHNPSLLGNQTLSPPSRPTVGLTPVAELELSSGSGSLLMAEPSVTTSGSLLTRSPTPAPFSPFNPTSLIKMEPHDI
Outline: as §1

ELK4 = biological target: T3, ELK4 (Homo sapiens, UniProt P28324-2 1-405); settings: protein: recombinant; tags: N-terminal GST; dsDNA, one strand shown
T3 sequence: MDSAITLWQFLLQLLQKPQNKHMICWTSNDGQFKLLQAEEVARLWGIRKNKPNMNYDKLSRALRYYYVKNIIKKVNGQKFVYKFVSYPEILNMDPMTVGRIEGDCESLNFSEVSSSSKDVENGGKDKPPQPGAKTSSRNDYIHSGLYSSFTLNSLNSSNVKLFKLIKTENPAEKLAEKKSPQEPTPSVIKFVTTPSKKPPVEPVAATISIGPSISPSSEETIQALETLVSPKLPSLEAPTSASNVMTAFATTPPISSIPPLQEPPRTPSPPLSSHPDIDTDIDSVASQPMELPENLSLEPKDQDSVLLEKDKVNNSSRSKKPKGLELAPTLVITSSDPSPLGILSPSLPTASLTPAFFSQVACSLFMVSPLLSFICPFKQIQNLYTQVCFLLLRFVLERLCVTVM
Outline: as §1

ETV2 = biological target: T4, ETV2 (Homo sapiens, UniProt O00321 1-342); settings: protein: recombinant; tags: N-terminal GST; dsDNA, one strand shown
T4 sequence: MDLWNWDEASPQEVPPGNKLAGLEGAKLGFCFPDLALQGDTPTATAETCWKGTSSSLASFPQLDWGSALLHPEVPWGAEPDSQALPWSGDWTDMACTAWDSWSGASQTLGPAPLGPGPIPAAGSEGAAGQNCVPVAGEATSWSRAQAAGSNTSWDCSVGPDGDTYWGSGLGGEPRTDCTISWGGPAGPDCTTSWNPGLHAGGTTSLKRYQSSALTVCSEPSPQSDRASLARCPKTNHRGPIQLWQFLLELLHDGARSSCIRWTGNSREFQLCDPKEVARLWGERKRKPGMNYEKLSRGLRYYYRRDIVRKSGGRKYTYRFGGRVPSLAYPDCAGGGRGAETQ
Outline: as §1

ELF3 = biological target: T5, ELF3 (Homo sapiens, UniProt P78545 1-371); settings: protein: recombinant; tags: N-terminal GST; dsDNA, one strand shown
T5 sequence: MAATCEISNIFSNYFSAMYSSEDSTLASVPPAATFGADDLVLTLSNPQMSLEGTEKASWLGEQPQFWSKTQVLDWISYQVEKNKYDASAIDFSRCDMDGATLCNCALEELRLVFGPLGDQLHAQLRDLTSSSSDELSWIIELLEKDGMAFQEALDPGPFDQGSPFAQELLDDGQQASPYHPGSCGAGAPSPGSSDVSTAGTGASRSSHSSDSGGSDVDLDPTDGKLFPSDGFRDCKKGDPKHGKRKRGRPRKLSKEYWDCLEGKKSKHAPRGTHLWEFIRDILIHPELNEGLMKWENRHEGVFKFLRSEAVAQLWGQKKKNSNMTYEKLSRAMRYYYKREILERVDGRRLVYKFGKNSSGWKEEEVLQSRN
Outline: as §1

CRX = CRX (Homo sapiens, UniProt O43186 1-299); settings: protein: recombinant; tags: N-terminal GST; dsDNA, one strand shown
Sequence of CRX (O43186 whole entry): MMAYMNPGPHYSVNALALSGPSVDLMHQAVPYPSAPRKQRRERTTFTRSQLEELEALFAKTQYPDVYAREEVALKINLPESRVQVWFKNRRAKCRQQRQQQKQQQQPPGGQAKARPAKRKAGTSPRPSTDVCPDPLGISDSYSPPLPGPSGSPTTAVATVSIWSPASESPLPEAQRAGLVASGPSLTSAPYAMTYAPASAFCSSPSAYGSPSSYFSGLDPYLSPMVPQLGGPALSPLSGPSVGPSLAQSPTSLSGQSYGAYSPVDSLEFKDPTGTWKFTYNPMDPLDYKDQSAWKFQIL
Outline: as §1

ETV1 = ETV1 (Homo sapiens, UniProt P50549 1-477); settings: protein: recombinant; tags: N-terminal GST; dsDNA, one strand shown
Sequence of ETV1 (P50549 whole entry): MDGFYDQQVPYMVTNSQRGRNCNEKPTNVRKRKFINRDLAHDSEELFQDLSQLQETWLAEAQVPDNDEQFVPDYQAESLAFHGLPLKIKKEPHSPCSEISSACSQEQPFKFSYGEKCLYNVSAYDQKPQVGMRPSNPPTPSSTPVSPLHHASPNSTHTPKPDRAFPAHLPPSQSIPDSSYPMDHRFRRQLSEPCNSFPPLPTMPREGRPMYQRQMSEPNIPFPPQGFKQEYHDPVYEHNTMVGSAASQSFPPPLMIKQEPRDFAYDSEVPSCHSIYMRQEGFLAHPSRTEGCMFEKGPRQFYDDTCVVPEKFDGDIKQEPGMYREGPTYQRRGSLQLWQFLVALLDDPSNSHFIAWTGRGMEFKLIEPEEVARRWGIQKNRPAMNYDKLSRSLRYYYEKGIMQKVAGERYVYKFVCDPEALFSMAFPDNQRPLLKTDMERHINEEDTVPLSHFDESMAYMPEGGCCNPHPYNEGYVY
Outline: as §1

ERF = biological target: T6, ERF (Homo sapiens, UniProt P50548 1-548); settings: protein: recombinant; tags: N-terminal GST; dsDNA, one strand shown
T6 sequence: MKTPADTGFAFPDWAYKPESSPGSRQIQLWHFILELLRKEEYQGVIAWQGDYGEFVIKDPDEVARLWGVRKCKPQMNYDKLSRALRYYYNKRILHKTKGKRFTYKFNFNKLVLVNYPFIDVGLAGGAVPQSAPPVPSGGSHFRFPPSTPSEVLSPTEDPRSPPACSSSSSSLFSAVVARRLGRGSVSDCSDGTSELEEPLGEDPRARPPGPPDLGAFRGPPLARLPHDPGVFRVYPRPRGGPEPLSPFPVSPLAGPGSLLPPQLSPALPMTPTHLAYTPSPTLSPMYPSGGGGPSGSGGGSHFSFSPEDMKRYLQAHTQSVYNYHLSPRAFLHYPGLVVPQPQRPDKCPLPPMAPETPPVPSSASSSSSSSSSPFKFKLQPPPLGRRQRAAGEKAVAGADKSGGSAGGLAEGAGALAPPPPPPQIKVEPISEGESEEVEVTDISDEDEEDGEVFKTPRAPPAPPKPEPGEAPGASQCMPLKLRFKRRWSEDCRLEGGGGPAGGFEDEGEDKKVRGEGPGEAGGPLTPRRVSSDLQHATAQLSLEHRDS
Outline: as §1

ETV3L = biological target: T7, ETV3L (Homo sapiens, UniProt Q6ZN32 1-361); settings: protein: recombinant; tags: N-terminal GST; dsDNA, one strand shown
T7 sequence: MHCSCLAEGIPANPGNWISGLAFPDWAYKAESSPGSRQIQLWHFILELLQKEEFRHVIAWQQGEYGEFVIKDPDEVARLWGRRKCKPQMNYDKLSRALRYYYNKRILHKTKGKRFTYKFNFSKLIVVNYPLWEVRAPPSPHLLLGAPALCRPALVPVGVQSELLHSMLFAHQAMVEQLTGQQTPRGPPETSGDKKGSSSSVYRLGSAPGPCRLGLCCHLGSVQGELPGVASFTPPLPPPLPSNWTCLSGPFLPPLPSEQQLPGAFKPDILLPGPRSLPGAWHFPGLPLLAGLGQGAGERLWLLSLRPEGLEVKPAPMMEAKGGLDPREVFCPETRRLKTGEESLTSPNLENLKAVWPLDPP
Outline: as §1

ETS2 = biological target: T8, ETS2 (Homo sapiens, UniProt P15036 1-469); settings: protein: recombinant; tags: N-terminal GST; dsDNA, one strand shown
T8 sequence: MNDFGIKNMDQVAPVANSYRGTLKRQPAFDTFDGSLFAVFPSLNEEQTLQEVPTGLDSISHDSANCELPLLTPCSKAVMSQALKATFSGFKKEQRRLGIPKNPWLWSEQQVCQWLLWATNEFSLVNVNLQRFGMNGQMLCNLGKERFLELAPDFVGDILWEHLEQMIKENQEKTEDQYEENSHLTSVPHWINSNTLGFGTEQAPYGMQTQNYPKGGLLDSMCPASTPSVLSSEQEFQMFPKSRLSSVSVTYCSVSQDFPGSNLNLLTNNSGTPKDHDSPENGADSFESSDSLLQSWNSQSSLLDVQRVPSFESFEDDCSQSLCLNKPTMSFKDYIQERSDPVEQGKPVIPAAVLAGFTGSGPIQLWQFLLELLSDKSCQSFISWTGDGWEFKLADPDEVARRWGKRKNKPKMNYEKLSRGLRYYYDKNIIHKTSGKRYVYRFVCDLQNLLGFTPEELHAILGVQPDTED
Outline: as §1

SPDEF = biological target: T9, SPDEF (Homo sapiens, UniProt O95238 1-335); settings: protein: recombinant; tags: N-terminal GST; dsDNA, one strand shown
T9 sequence: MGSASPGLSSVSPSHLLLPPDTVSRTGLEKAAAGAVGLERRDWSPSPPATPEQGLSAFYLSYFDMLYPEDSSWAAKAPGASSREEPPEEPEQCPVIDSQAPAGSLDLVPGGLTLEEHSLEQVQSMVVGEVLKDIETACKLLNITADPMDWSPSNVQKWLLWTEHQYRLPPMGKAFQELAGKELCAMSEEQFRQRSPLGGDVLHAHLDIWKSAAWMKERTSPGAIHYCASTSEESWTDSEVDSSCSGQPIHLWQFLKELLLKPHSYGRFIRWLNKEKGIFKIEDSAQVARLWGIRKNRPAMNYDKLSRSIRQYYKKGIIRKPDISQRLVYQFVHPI
Outline: as §1

ETV7 = biological target: T10, ETV7 (Homo sapiens, UniProt Q9Y603 1-341); settings: protein: recombinant; tags: N-terminal GST; dsDNA, one strand shown
T10 sequence: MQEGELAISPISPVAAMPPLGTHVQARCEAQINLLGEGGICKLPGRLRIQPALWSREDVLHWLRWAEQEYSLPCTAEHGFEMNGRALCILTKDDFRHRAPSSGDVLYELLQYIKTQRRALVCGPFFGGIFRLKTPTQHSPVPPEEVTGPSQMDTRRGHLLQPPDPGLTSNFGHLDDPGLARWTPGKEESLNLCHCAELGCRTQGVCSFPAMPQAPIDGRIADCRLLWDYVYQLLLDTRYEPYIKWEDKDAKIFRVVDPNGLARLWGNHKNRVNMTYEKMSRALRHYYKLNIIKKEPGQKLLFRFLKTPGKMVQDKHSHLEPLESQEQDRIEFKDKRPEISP
Outline: as §1

ELF5 = biological target: T11, ELF5 (Homo sapiens, UniProt Q9UKW6-2 1-255); settings: protein: recombinant; tags: N-terminal GST; dsDNA, one strand shown
T11 sequence: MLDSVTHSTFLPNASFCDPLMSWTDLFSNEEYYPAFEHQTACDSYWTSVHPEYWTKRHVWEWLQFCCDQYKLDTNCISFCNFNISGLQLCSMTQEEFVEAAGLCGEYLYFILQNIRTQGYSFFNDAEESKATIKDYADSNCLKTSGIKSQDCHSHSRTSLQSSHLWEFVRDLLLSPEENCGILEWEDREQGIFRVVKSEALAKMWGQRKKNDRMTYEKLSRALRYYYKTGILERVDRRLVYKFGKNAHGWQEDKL
Outline: as §1

ETV3 = biological target: T12, ETV3 (Homo sapiens, UniProt P41162-2 1-143); settings: protein: recombinant; tags: N-terminal GST; dsDNA, one strand shown
T12 sequence: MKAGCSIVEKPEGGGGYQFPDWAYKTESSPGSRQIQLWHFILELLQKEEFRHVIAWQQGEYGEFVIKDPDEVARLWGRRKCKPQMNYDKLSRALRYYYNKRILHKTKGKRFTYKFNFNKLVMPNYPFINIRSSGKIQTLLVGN
Outline: as §1

ETV6 = ETV6 (Homo sapiens, UniProt P41212 1-452); settings: protein: recombinant; tags: N-terminal GST; dsDNA, one strand shown
Sequence of ETV6 (P41212 whole entry): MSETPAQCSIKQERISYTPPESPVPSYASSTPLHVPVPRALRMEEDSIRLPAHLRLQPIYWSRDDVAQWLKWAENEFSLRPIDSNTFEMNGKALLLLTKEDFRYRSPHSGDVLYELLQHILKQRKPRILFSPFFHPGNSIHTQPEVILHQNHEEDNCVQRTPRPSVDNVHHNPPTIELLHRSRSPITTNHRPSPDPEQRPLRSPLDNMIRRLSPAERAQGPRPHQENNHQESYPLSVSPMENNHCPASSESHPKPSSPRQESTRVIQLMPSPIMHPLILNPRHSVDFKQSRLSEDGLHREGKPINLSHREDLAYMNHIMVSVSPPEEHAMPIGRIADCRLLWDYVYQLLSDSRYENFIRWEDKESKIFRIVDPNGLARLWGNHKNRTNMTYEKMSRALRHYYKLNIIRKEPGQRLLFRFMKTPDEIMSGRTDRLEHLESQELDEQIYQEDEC
Outline: as §1

Sequence	binding signal (FEV)	binding signal (ETV5)	binding signal (HSF1)	binding signal (SPIC)	binding signal (ELF4)	binding signal (ELK4)	binding signal (ETV2)	binding signal (ELF3)	binding signal (CRX)	binding signal (ETV1)	binding signal (ERF)	binding signal (ETV3L)	binding signal (ETS2)	binding signal (SPDEF)	binding signal (ETV7)	binding signal (ELF5)	binding signal (ETV3)	binding signal (ETV6)
ATCCCC	1.44 fold enrichment (6-mer frequency, TF over GST control)	1.37 fold enrichment (6-mer frequency, TF over GST control)	1.78 fold enrichment (6-mer frequency, TF over GST control)	1.37 fold enrichment (6-mer frequency, TF over GST control)	1.37 fold enrichment (6-mer frequency, TF over GST control)	1.44 fold enrichment (6-mer frequency, TF over GST control)	1.39 fold enrichment (6-mer frequency, TF over GST control)	1.53 fold enrichment (6-mer frequency, TF over GST control)	2.37 fold enrichment (6-mer frequency, TF over GST control)	1.43 fold enrichment (6-mer frequency, TF over GST control)	1.43 fold enrichment (6-mer frequency, TF over GST control)	1.41 fold enrichment (6-mer frequency, TF over GST control)	1.29 fold enrichment (6-mer frequency, TF over GST control)	1.41 fold enrichment (6-mer frequency, TF over GST control)	1.3 fold enrichment (6-mer frequency, TF over GST control)	1.46 fold enrichment (6-mer frequency, TF over GST control)	1.35 fold enrichment (6-mer frequency, TF over GST control)	1.29 fold enrichment (6-mer frequency, TF over GST control)
TTTGCG	1.13 fold enrichment (6-mer frequency, TF over GST control)	1.29 fold enrichment (6-mer frequency, TF over GST control)	1.3 fold enrichment (6-mer frequency, TF over GST control)	1.37 fold enrichment (6-mer frequency, TF over GST control)	1.21 fold enrichment (6-mer frequency, TF over GST control)	1.03 fold enrichment (6-mer frequency, TF over GST control)	1.13 fold enrichment (6-mer frequency, TF over GST control)	1.3 fold enrichment (6-mer frequency, TF over GST control)	1.31 fold enrichment (6-mer frequency, TF over GST control)	1.34 fold enrichment (6-mer frequency, TF over GST control)	1.36 fold enrichment (6-mer frequency, TF over GST control)	1.16 fold enrichment (6-mer frequency, TF over GST control)	1.21 fold enrichment (6-mer frequency, TF over GST control)	1.2 fold enrichment (6-mer frequency, TF over GST control)	1.11 fold enrichment (6-mer frequency, TF over GST control)	1.16 fold enrichment (6-mer frequency, TF over GST control)	1.17 fold enrichment (6-mer frequency, TF over GST control)	1.29 fold enrichment (6-mer frequency, TF over GST control)
